The structures appear in SMILES notation. Activity calls are given as the source filed them. A call without a number means that no potency is given here. Calls come from the whole dose curve; as a rule, active = well fitted curve in the direction sought with a large enough effect; inconclusive = small, poorly fitted or top-dose-only effect, or another doubt; inactive = no such curve, though single readings can be large or run the other way.

Chain of Hexokinase-4 (Homo sapiens) + Glucokinase regulatory protein (Homo sapiens) (P35557 whole entry, looked up): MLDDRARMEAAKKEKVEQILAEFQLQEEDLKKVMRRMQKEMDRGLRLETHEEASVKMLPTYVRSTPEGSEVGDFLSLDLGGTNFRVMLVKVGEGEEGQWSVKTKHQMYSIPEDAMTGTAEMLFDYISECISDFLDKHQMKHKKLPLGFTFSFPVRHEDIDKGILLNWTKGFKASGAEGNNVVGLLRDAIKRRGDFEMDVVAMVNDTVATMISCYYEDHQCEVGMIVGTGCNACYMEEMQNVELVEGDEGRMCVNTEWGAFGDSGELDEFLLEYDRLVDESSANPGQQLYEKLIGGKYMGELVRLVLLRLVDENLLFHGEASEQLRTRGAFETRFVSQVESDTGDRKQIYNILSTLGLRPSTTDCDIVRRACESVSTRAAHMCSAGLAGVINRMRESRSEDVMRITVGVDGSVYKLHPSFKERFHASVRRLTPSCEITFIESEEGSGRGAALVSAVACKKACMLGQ
Chain of Hexokinase-4 (Homo sapiens) + Glucokinase regulatory protein (Homo sapiens) (Q14397 whole entry, looked up): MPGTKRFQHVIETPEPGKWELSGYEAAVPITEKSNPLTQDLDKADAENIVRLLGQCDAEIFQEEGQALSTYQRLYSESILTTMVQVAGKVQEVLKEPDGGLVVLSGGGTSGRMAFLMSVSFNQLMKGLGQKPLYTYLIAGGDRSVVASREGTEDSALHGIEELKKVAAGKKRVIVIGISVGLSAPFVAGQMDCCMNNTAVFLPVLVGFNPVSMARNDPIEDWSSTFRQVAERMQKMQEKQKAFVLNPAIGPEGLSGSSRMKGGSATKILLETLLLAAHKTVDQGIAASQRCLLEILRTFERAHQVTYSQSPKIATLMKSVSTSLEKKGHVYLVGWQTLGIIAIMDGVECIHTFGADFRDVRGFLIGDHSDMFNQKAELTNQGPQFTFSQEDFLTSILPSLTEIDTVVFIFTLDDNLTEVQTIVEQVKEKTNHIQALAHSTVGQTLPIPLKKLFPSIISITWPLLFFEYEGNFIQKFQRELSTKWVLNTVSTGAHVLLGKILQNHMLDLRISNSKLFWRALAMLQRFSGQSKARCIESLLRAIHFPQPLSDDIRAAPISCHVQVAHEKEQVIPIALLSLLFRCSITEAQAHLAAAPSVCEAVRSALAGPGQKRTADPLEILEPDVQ

This assay addresses Hexokinase-4 (Homo sapiens) + Glucokinase regulatory protein (Homo sapiens) (UniProt P35557+Q14397). The assay can be described thus: qHTS assay for inhibitors of recombinant human GCK-GKRP interaction: HTRF assay (AID 743207). As to conditions: recombinant GCK-GKRP HTRF binding, 60 min, with sorbitol-6-phosphate; series mostly up to 57.5 µM. The source says: Glucokinase (GCK) is a glucose sensor in hepatocytes and pancreatic beta-cells. Hepatic GCK is regulated by glucokinase regulatory protein (GKRP), which is predominantly localized to the liver. GKRP binds to GCK inhibiting its activity in the fasting state while in the presence of glucose the GKRP is displaced. There is an additional layer of regulation by fructose 1-phosphate and fructose 6-phosphate, which inhibit and enhance the GCK-GKRP interaction, respectively. GCK plays a role in glucose homeostasis and there is an interest in the development of strategies to activate GCK to lower blood glucose levels in type 2 diabetes. To date the majority of effort has focused on direct activation of GCK and the assays developed herein look to activate GCK by inhibiting its binding to GKRP. A compound that inhibits the interaction of GCK with GKRP could be important for the treatment of diabetes and can also be used as a tool compound to further elucidate GCK-GKRP biology. To that end, we have developed an HTS biochemical assay using HTRF technology for to interrogate the GCK-GKRP interaction. This assay was screened against a small compound library to look for modulators of activity.
3 uL of 5 nM GST-GCK and 5 nM FLAG-GKRP proteins with 2 uM S6P (columns 1-2, 4-48; Millipore, Billerica, MA) are dispensed into Greiner, white solid-bottom 1536-well assay plates; columns 3 receive buffer without GCK as a control for maximum inhibition. Buffer contains 2 mM MgCl2, 25 mM KCl, 25 mM Hepes, 1 mM DTT, 0.1% Tween 20 and 0.025% BSA and the pH was adjusted to 7.1. Compounds (23 nL) are then transferred via Kalypsys pin tool equipped with 1536-pin array (10 nL slotted pins, V&P Scientific, San Diego, CA). The library compounds are in columns 5-48 and columns 1-4 serve as controls with DMSO in columns 1 and 3 and 26 mM 1:1.5 fold serial of gluckokinase activator (GKA-EMD) in column 2 and 26 mM of the glucokinase activator (GKA-EMD) in column 4. Following addition of compound, 1 uL of detection antibodies (anti-Flag XL 665 and anti-GST K in reconstitution buffer from Cisbio, Bedford, MA; 0.7 ng/well and 0.0945 ng/well, respectively) is added, and the mixture is allowed to equilibrate for 60 minutes at room temperature. Data are normalized to DMSO-treated control columns with (maximum signal) and without (minimum signal) enzyme. Plates were read on an Envision plate reader (PerkinElmer, Shelton, CT, USA) with excitation at 320 nm and dual-wavelength detection at the Fret donor wavelength (615 nm) and the FRET acceptor wavelength (665 nm).
(Quantitative high-throughput screening tests each substance at several concentrations.)
`C#C[C@]1(O)CC[C@H]2[C@@H]3CCC4=Cc5oncc5CC4(C)[C@H]3CCC21C` (stereo not given in full): the Potency entry is “inactive”.

As for `NC(=O)C(=O)O`, the Potency entry is “inactive”.

In the case of `OC[C@H]1O[C@@H](n2cnc3c(Nc4ccccc4)ncnc32)[C@H](O)[C@@H]1O`, the Potency entry was “inactive”.

For the compound `CC1(C)CCC=[N+]1[O-]`, the Potency result is “inactive”.

As for `CC(C)Cc1ccc([C@H](C)C(=O)O)cc1`, the Potency result is “inactive”.

As for `Cc1cc(NC(=O)Nc2ccc3c(ccn3C)c2)sn1`, the Potency result was “inactive”.

For the compound `C=C[C@@H]1CN2CC[C@@H]1C[C@H]2[C@H](O)c1ccnc2ccc(OC)cc12`, the Potency result is “inactive”.

In the case of `Oc1ccccc1O`, the Potency result is “inactive”.

In the case of `Cc1ccc(C(=O)O[C@H](C(=O)O)[C@@H](OC(=O)c2ccc(C)cc2)C(=O)O)cc1` (tested in a mixture with another compound), the Potency entry is “inactive”.

On to `NC(N)=NC(=O)c1nc(Cl)c(N2CCCCCC2)nc1N`, for which the Potency result was “inactive”.

With `CC(C)(C)c1ccc(S(=O)(=O)/C=C/C#N)cc1`, the Potency result was “inactive”.

As for `N#C/C(=C\c1ccc(O)c(O)c1)C(=O)NCc1ccccc1`, the Potency result is “inactive”.

With `C=CC(=O)c1ccc(CCCCCC)cc1`, the Potency entry was “inactive”.

`O=c1[nH]c2cc(Cl)c(Cl)cc2[nH]c1=O`: the Potency result was “inactive”.

On to `Clc1ccc(N2CCN(Cc3cc4ccccn4n3)CC2)cc1`, for which the Potency result was “inactive”.

On to `O=C1NC(=O)/C(=C/c2ccc(-c3ccc(F)cc3O)o2)S1`, for which the Potency result is “inactive”.

Turning to `O=C(O)c1cc([N+](=O)[O-])ccc1NCCCc1ccccc1`, the Potency result was “inactive”.

For the compound `CN1CCc2cc(O)c(O)cc2C(c2ccccc2)C1` (stereo not given), the Potency entry is “inactive”.

Regarding `CCNC(=O)[C@H]1O[C@@H](n2cnc3c(N)nc(NCCc4ccc(CCC(=O)O)cc4)nc32)[C@H](O)[C@@H]1O`, the Potency result was “inactive”.

Turning to `CCN1/C(=C/C(C)=O)Sc2ccc(OC)cc21`, the Potency entry is “inactive”.

Turning to `O=C(c1ccc(OCCCc2cnc[nH]2)cc1)C1CC1`, the Potency result is “inactive”.

For the compound `CN(C)CCCO[C@@H]1[C@H]2OC(C)(C)O[C@H]2O[C@@H]1[C@H](O)CO`, the Potency result is “inactive”.

Consider `Nc1ncnc2c1ncn2[C@@H]1O[C@H](COP(=O)(O)OP(=O)(O)OP(=O)(O)OP(=O)(O)OC[C@@H]2O[C@H](n3cnc4c(N)ncnc43)[C@@H](O)[C@H]2O)[C@@H](O)[C@H]1O`, for which the Potency result was “inactive”.

`CC(=O)N[C@H](C(=O)O)C(C)(C)SN=O`: the Potency result was “inactive”.

As to `Nc1ncnc2c1ncn2[C@@H]1O[C@H](COP(=O)(O)CP(=O)(O)OP(=O)(O)O)[C@@H](O)[C@H]1O`, the Potency result was “inactive”.

As to `CSc1ccccc1N1CCN(CCCCCC(=O)NC2CCCc3ccccc32)CC1` (stereo not given), the Potency result is “inactive”.

Consider `Oc1cc2c(cc1O)CN(C(=S)NCCc1ccc(Cl)cc1)CCC2`, for which the Potency result is “inactive”.

On to `NS(=O)(=O)C#Cc1ccccc1`, for which the Potency entry is “inactive”.

Regarding `COc1cccc(C(=O)NCCN2CCN(c3ccc(Cl)cc3)CC2)c1`, the Potency entry was “inactive”.

As to `COc1cc(OC)c(/C=C2/C(=O)Nc3ccccc32)c(OC)c1`, the Potency result was “inactive”.

In the case of `CO/S(=N\S(=O)(=O)c1ccc(Cl)cc1)c1ccc([N+](=O)[O-])cc1` (stereo not given), the Potency result was “inactive”.

`CNC(=O)[C@H]1O[C@@H](n2cnc3c(NCc4cccc(I)c4)ncnc32)[C@H](O)[C@@H]1O`: the Potency entry is “inactive”.

For `NCCSSCCN`, the Potency entry is “inactive”.

On to `CCCCCCCC/C=C\CCCCCCCC(=O)NCCO`, for which the Potency result was “inactive”.

As for `CCCn1c(=O)c2[nH]c(-c3ccc(OCC(=O)NCCN)cc3)nc2n(CCC)c1=O`, the Potency entry was “inactive”.

With `Cc1ccc(O)c(N=Nc2ccccc2)n1`, the Potency entry is “inactive”.

As to `O=c1[nH]c2cc(C(F)(F)F)ccc2n1-c1cc(C(F)(F)F)ccc1O`, the Potency entry was “inactive”.

For `Cc1nc2sccn2c(=O)c1CCN1CCC(=C(c2ccccc2)c2ccc(F)cc2)CC1`, the Potency result was “inactive”.

Take `CC(C)ON([C@@H](C(=O)NO)C(C)C)S(=O)(=O)c1ccc(-c2ccccc2)cc1`: the Potency result was “inactive”.

For the compound `CN(C)CCC(c1ccc(Cl)cc1)c1ccccn1` (stereo not given), the Potency entry was “inactive”.
